According to PubChem BioAssay AID642 (Vanderbilt High Throughput Screening Facility, 2007):
The whole screen tested about 2,200 compounds, of which about 2,000 (91%) were called active. The set was probably picked from earlier hits. Only a sample is shown. Values without a mark were called inactive.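 The calls were made as follows: active = luminescence in either of two replicates above the same-plate mean plus 3 SD of the low-dose dopamine control; inactive = the rest.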

Target: D(1A) dopamine receptor (Homo sapiens) (UniProt P21728)
Assay: D1 receptor positive allosteric modulators, retest, confirmation, cell-based, HEK293 D1, CRE-luciferase, duplicate (AID 642)
Settings: dopamine EC30 potentiation, at 10 µM, active compounds read high

Sequence of D(1A) dopamine receptor (Homo sapiens) (P21728 whole entry, looked up): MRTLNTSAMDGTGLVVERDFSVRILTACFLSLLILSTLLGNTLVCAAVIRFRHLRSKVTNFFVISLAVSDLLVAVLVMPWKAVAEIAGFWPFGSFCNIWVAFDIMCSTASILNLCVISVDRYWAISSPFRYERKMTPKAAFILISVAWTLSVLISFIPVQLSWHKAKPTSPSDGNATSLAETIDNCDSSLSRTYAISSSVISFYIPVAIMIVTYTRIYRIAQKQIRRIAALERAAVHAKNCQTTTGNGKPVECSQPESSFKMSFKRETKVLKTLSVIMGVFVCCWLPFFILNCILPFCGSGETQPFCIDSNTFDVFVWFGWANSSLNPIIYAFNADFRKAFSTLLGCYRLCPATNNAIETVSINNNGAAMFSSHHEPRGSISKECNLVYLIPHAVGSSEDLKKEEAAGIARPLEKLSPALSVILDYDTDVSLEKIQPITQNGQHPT

| SMILES | luminescence |
| --- | --- |
| COC(=O)[C@H](C(C)C)n1c(C)c(C(C)=O)c(C(C)=O)c1C | 7760 |
| CCn1c(=N)c(S(=O)(=O)c2ccc(F)cc2)cc2c(=O)n3ccccc3nc21 | 18300 (active) |
| CCOC(=O)c1cc(C)sc1NC(=O)C1CCC1 | 19700 (active) |
| c1ccc(-c2nnc3n2NC(c2ccc4c(c2)OCO4)S3)cc1 (configuration not stated) | 13600 (active) |
| COc1ccc(S(=O)(=O)Nc2ccc(S(=O)(=O)N3CCCCC3)cc2)cc1OC | 13000 (active) |
| N#Cc1c(N)sc2c1CCN(C(=O)OCc1ccccc1)C2 | 11700 (active) |
| CCn1cc(C(=O)NCC2COc3ccccc3O2)c2cc(OC)c(OC)cc2c1=O (configuration not stated) | 9310 (active) |
| Cn1c(/C(C#N)=C2/CCCCCN2)nc2ccccc21 | 15000 (active) |
| CC(C)C1C2=C(CC(C)(C)CC2=O)ON1c1ccccc1 (configuration not stated) | 12900 (active) |
| COC(=O)C1=C(C)NC2=C(C(=O)c3ccccc32)C1c1ccc(-c2ccc(C(=O)O)cc2)o1 (configuration not stated) | 12100 (active) |
| CCCCSc1nc2c(c(=O)n1CC)SC(C)C2 (configuration not stated) | 8100 (active) |
| COc1ccc(NC(=O)C2CCCN(S(=O)(=O)c3cccc4cccnc34)C2)cc1OC (configuration not stated) | 13800 (active) |
| COc1nc(NCc2ccc(Cl)cc2)nc(OC)n1 | 13700 (active) |
| CC1Oc2ccccc2N(Cc2cccnc2)C1=O (configuration not stated) | 10900 (active) |
| CCOC(=O)/C=c1\s/c(=C\c2ccccc2OC)c(=O)n1CC(=O)N1CCOCC1 | 15600 (active) |
| Nc1ccc(S(=O)(=O)NC(=O)c2ccccc2)cc1 | 5620 |
| C=CCSc1nc2c(c(=O)[nH]1)C(C(C)C)C(C#N)=C(N)O2 (configuration not stated) | 18500 (active) |
| CCOc1ccc2[nH]c(=O)c(C(c3nnnn3CCOC)N3CCOCC3)cc2c1 (configuration not stated) | 5420 |
| O=S(=O)(c1cccs1)N1CCc2ccccc2C1 | 12600 (active) |
| CCCn1c(=NC(C)=O)c(C(=O)OCC)cc2c(=O)n3ccccc3nc21 | 9880 (active) |
| CCOc1ccc2c(c1)cc(CN(C(=O)CC)C1CCCCC1)c1nnnn12 | 16400 (active) |
| N#Cc1nc(N)nc(N(c2ccccc2)c2ccccc2)n1 | 13100 (active) |

| SMILES | luminescence |
| --- | --- |
| COc1ccc(Nc2cc(C)nc(-n3nc(C)cc3C)n2)cc1 | 13700 (active) |
| O=C(c1ccco1)N1CCN=C1SCc1cccc(Cl)c1 | 9520 (active) |
| CCCN1Cc2cccc(C(=O)NCc3ccccc3)c2C1=O | 12000 (active) |
| c1ccc(COc2nsnc2N2CCOCC2)cc1 | 9440 (active) |
| CC1(C)Cc2ccccc2-c2nc(CN3CCOCC3)[nH]c(=O)c21 | 19300 (active) |
| COc1ccc(Nc2oc(-c3ccccc3Cl)nc2C#N)cc1 | 15100 (active) |
| CN1CCN(CC(O)COCc2ccc3c(c2)OCO3)CC1 (configuration not stated) | 6270 (active) |
| N#Cc1nc(Cc2ccccc2)oc1NCCc1ccccc1 | 8810 (active) |
| Cc1ccc(S(=O)(=O)c2c(N)n(C)c3nc4ccccc4nc23)cc1 | 11800 (active) |
| C#CCNc1nc(C(C)C)nc2c1nnn2Cc1ccccc1F | 11700 (active) |
| COc1ccc(-c2nnc(SCC(=O)NC3CCCCC3)o2)cc1OC | 12200 (active) |
| Oc1ccc(-c2csc(Nc3cccnc3)n2)cc1 | 10600 (active) |
| CCOc1cc(C(=O)N2CCc3cc(OC)c(OC)cc3C2)ccc1OC(F)F | 24600 (active) |
| COc1ccc(S(=O)(=O)N(C)CC(=O)Nc2ccc3c(c2)OCCO3)cc1OC | 7550 (active) |
| Cc1ccc(C2CC(c3cccc(Br)c3)n3nc(N)nc3N2)cc1 (configuration not stated) | 10800 (active) |
| CCOC(=O)c1c(NC(=O)CSc2nnc(Cc3csc(N)n3)n2C)sc(C)c1C | 9070 (active) |
| Cn1c(=O)c2cn(-c3cccc4ccccc34)cc2n(C)c1=O | 8890 (active) |
| Cc1nn(-c2ccccc2)c2c1C(=O)NC(=O)C(C)(C)C2 | 17700 (active) |
| CCOc1ccc(Nc2oc(Cc3ccccc3)nc2C#N)cc1 | 10900 (active) |
| CCCc1nc(N)nc2c1C(=O)CC(C)(C)C2 | 24100 (active) |
| Cc1ccc(-c2nn(-c3ccccc3)cc2CN(Cc2ccccc2)C(=O)CCC(=O)O)o1 | 9380 (active) |
| CCOc1ccccc1C1CC(c2ccccc2)Nc2nc(N)nn21 (configuration not stated) | 10100 (active) |

| SMILES | luminescence |
| --- | --- |
| CC(C)n1c(C(O)c2ccccc2)nc2ccccc21 (configuration not stated) | 6650 (active) |
| Cn1c(=O)c2[nH]c(NCC3CCCO3)nc2n(-c2ccccc2)c1=O (configuration not stated) | 8480 (active) |
| CCCS(=O)(=O)N1CCC(C(=O)NCCc2ccc(OC)c(OC)c2)CC1 | 7140 |
| O=C(NCc1ccccn1)c1ccc2nc(-c3ccco3)c(-c3ccco3)nc2c1 | 10400 (active) |
| CC(=O)c1ccc(Oc2cc(C)nc(-n3nc(C)cc3C)n2)cc1 | 17900 (active) |
| CCn1ncc(C2=NOC(C(=O)Nc3ccccc3C(=O)OC)C2)c1C (configuration not stated) | 14000 (active) |
| CCOC(=O)c1c(NC(=O)CSc2nnc(CN3CCOCC3)n2C)sc2c1CCCC2 | 11600 (active) |
| CCc1cc(=O)oc2cc(OCC(=O)N3CCCc4ccccc43)ccc12 | 14000 (active) |
| N#CCCN1CCN(S(=O)(=O)c2ccc(S(=O)(=O)NC3CCCCC3)cc2)CC1 | 5770 (active) |
| COc1cc(NC(=O)N2CCOCC2)cc(OC)c1 | 7060 |
| Cc1ccc(C2CC(c3cccc(C)c3)n3nc(N)nc3N2)cc1 (configuration not stated) | 8720 (active) |
| CCCSc1nc2c(c(=O)[nH]c(=O)n2C)n1CCc1ccccc1 | 24800 (active) |
| C=CCn1cnc2scc(-c3ccccc3)c2c1=O | 16400 (active) |
| O=C(CSc1nnc2scc(-c3ccc(F)cc3)n12)NCc1ccco1 | 11300 (active) |
| CCCc1nc(-c2ccccc2O)n(-c2ccccc2)n1 | 14800 (active) |
| CC(=O)Nc1cccc(Oc2cc(C#N)c(C#N)cc2N2CCOCC2)c1 | 18800 (active) |
| CC(=O)OC(C)C[N+](C)(C)C (configuration not stated) | 6620 (active) |
| N#CCSc1nc2ccccc2c(=O)n1-c1ccccc1 | 19300 (active) |
| C/C(Cl)=C\Cn1c(Nc2cccc(C)c2)nc2c1c(=O)n(C)c(=O)n2C | 12000 (active) |
| CCCCc1c(O)nc2n(c1=O)CCS2 | 4500 |
| CN(C)c1nc(N)nc(CSc2nnnn2-c2cccc3ccccc23)n1 | 7470 (active) |
| O=C(NCc1ccco1)c1cnn2c(C(F)(F)F)cc(-c3ccco3)nc12 | 8660 (active) |

| SMILES | luminescence |
| --- | --- |
| CC(C)c1cc(C(=O)O)on1 | 5510 |
| CCn1nc(C(=O)OCC(=O)N2c3ccccc3CC2C)c2ccccc2c1=O (configuration not stated) | 13900 (active) |
| COc1ccc(-c2n[nH]c(C)c2-c2ccc(OC)c(OC)c2)c(O)c1 | 7480 (active) |
| CCNc1nc(NCC)nc(N(C)n2cnnc2)n1 | 15800 (active) |
| Cc1cc(C(F)(F)F)nn1-c1nc(-c2ccco2)cc(C(F)(F)F)n1 | 8160 (active) |
| CCOc1ccc(-c2nnn(CC(=O)N3CCN(c4ccc(OC)cc4)CC3)n2)cc1OCC | 9620 (active) |
| COc1ccc(CCN(C)C(=O)C2CCCN(Cc3ccc(OC)c(OC)c3)C2)cc1OC (configuration not stated) | 7890 (active) |
| COc1cc(-c2nn3c(-c4cccc(C)c4)nnc3s2)cc(OC)c1OC | 12800 (active) |
| CCCCNc1nc2ccccc2nc1NS(=O)(=O)c1cccs1 | 15900 (active) |
| CCOC(=O)c1cc2n(c1C)-c1ccccc1C2=O | 9350 (active) |
| COc1ccc(CCNC(=O)c2cc3sccc3n2C)cc1OC | 7950 |
| CCCn1c(=O)c2[nH]c(C3CCCC3)nc2n(CCC)c1=O | 22800 (active) |
| Cc1cc(C)c2c(n1)nn1c(-n3ccnc3)cc(C)nc21 | 11600 (active) |
| CCSc1nc(C)nc2c1oc1ccccc12 | 15900 (active) |
| CCc1ccc2oc(=O)cc(CN3CCCCC3C)c2c1 (configuration not stated) | 10700 (active) |
| C/C(=C\C(=O)c1ccccc1)Nc1cccc(O)c1 | 3550 (active) |
| COc1ncnc2c1N=C1CC(C)(C)CC(N)=C1S2 | 8600 (active) |
| COC(=O)c1ccccc1NC(=O)C1CCN(S(=O)(=O)c2cc(OC)ccc2OC)CC1 | 13600 (active) |
| COc1ccc(CCNc2ncnc3nc[nH]c23)cc1OC | 14700 (active) |
| O=C(C1CCC1)N1CCc2cc(S(=O)(=O)NCc3cccnc3)ccc21 | 13000 (active) |
| c1coc(-c2nc3nc4ccccc4n3nc2-c2ccco2)c1 | 14000 (active) |
| COc1ccc(-c2nnn(Cc3nc(N)nc(N4CCCCC4)n3)n2)cc1 | 12600 (active) |

| SMILES | luminescence |
| --- | --- |
| CCSc1ncnc2c(C#N)c3n(c12)CCCCC3 | 18600 (active) |
| COC(=O)Nc1ncc(CN2C(=O)c3ccccc3C2=O)s1 | 9780 (active) |
| CCOc1ccc(Cn2c(SCCCCC#N)nc3c2c(=O)n(C)c(=O)n3C)cc1OCC | 14200 (active) |
| O/N=C(\c1ccc2c(c1)OCCO2)C1CCCCC1 | 10600 (active) |
| CCOc1cc(-c2noc(CCC(=O)N3CCOCC3)n2)ccc1OC | 10500 (active) |
| CC1CCN(c2nc3c(c(=O)[nH]c(=O)n3C)n2CCCc2ccccc2)CC1 | 14000 (active) |
| COc1ccc(-n2c(Cc3cccn3C)nnc2SCC(=O)Nc2cc(C)cc(C)c2)cc1 | 4890 |
| COc1ccc(-c2nn3c(-c4ccccc4)nnc3s2)cc1OC | 22300 (active) |
| O=c1cc(-c2ccccc2)nc(N2CCCCC2)[nH]1 | 12700 (active) |
| CCOc1cccc(-n2nnnc2-c2ccc(OC)cc2)c1 | 10400 (active) |
| c1ccc2c(NCC3CCCO3)nc(-c3ccncc3)nc2c1 (configuration not stated) | 9880 (active) |
| CCC(=O)NC(=Nc1nc2ccccc2s1)NC(=O)CC | 18700 (active) |
| CC1CCN(c2oc(-c3ccccc3F)nc2C#N)CC1 | 8980 (active) |
| COC(=O)C(C)C1Sc2ccccc2NC1=O (configuration not stated) | 11200 (active) |
| COc1ncnc2sc3c(c12)CCCC3 | 9980 (active) |
| COc1ccc(CCNC(=O)CCn2c(=O)oc3ccccc32)cc1OC | 12500 (active) |
| COc1ccc(-c2cc(C(F)(F)F)nc(S(C)(=O)=O)n2)cc1OC | 10100 (active) |
| FC(F)(F)c1cc(-c2ccco2)nc(N2CCOCC2)n1 | 24200 (active) |
| COc1ccc(-c2nnco2)cc1OC | 10800 (active) |
